The values below come from PubChem BioAssay.

The structures appear in SMILES notation. Active and inactive are the calls of the source. Unless noted, the rule behind the calls is not given here.

In test [1] the test system is XIP peptide (Xip251-270) binding. Description: XIP fragment 251-270 binding compounds – biochemical, small-molecule microarray, fluorescence 635/667 nm, 0.1 µg/mL protein, primary screen (AID 1182). The conditions noted are these: fluorescent protein binding, 635 nm, higher = more signal, called active from +8 up or from −8 down.
Test [2] deals with XIP peptide (Xip251-270). Nature of the test: compounds binding XIP fragment 251-270 – biochemical, small-molecule microarray, fluorescence 635/667 nm, 0.5 µg/mL protein, primary screen (AID 1183). As to conditions: fluorescence 635 nm, higher = more signal.
A short description of test [3]: blood-stage malaria parasite viability loss – strain 3D7, DAPI fluorescence, 100 nL, primary screen (AID 1184).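 Note: parasites grown inside human red blood cells in medium with human serum.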 The conditions noted are these: P. falciparum 3D7 growth, 3 d, higher = more signal.
Test [4] addresses Homeobox protein Hox-A13 (Mus musculus) (UniProt Q62424). Description: disruptors of Hoxa13 oligonucleotide interaction – biochemical, fluorescence polarization, labeled oligonucleotide, primary screen (AID 1185). As to conditions: Hoxa13:DNA binding, 15 min, higher = more signal, called active from +8 up or from −8 down. In general terms: Polarisation of emitted light reports the rotation of a fluorescent probe.

Test [5] can be described thus: blockers of DNA damage checkpoint Chk1 activation – imaging, HeLa, hydroxyurea, phospho-Chk1 antibody, percent positive cells, primary screen (AID 1186). As to conditions: hydroxyurea-induced phospho-Chk1 immunofluorescence imaging, higher = more signal.
The nature of test [6]: blockers of DNA damage checkpoint Chk1 activation – imaging, HeLa, hydroxyurea, phospho-Chk1 nuclear intensity, primary screen (AID 1187). As to conditions: hydroxyurea-induced phospho-Chk1 immunofluorescence imaging, higher = more signal.

Homeobox protein Hox-A13 (Mus musculus), sequence (Q62424 whole entry, looked up): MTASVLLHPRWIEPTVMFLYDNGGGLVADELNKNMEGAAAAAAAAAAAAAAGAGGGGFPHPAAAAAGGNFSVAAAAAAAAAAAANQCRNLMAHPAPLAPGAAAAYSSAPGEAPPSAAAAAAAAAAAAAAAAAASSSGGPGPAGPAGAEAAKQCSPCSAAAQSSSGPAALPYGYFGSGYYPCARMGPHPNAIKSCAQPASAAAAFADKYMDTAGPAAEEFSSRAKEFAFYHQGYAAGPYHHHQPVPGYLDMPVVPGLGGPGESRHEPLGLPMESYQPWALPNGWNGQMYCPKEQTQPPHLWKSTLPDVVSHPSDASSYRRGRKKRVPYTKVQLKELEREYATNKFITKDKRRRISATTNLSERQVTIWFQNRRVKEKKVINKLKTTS

Take `C=CCNC(=O)[C@H]1[C@@H]2C(=O)O[C@@H](c3ccccc3)[C@@H](c3ccccc3)N2[C@@H](c2ccccc2OCCO)[C@]12C(=O)Nc1ccc(C#CC3=CCCCC3)cc12`: the composite z-score in test [1] is -0.274 (inactive); in test [2], 0.769. In addition, the z-score was -2.06 in test [3], 2.46 (inactive) in test [4], -0.333 (inactive) in test [5] and -0.739 (inactive) in test [6].

As for `COCCOC(=O)N1C(=O)[C@@]2(c3cc(C#Cc4ccc(OC)cc4)ccc31)[C@H](c1ccc(O)cc1)N1[C@H](c3ccccc3)[C@H](c3ccccc3)OC(=O)[C@H]1[C@@H]2C(=O)NC[C@H](O)c1ccccc1`, the composite z-score in test [1] is 0.27 (inactive); in test [2], 0.77. Moreover, the z-score in test [3] was -1.66; in test [4] it was -0.934 (inactive); in test [5], -0.192 (inactive); in test [6], 0.249 (inactive).

On to `CN1C(=O)C2C=CC(C(O)c3ccc(I)cc3)N(N3CCCCC3)C2C1=O` (stereo unspecified), for which the composite z-score in test [1] is 0.405 (inactive); in test [2], 0.771. In addition, the z-score in test [3] is -0.378; in test [4], -4.82 (inactive); in test [5] it was 0.151 (inactive); in test [6], -0.062 (inactive).

Regarding `CCOC(=O)C[C@H]1[C@H](OC(=O)c2cc3ccccc3oc2=O)[C@@H](NC(=O)C2CCCCC2)c2cc(OCCCO)ccc2N1C(=O)c1ccccc1`, the composite z-score in test [1] is -0.194 (inactive); in test [2] it was 0.327. Besides, the z-score in test [3] is -1.73; in test [4], -3.06 (inactive); in test [5] it was 0.895 (inactive); in test [6], 1.11 (inactive).

Take `O=C1O[C@@H](c2ccccc2)[C@@H](c2ccccc2)N2[C@@H](c3ccc(OCCO)cc3)[C@]3(C(=O)Nc4ccccc43)[C@@H](C(=O)NC[C@H](O)c3ccccc3)[C@H]12`: the composite z-score in test [1] is 1.29 (inactive); in test [2] it was 0.345. The z-score in test [3] is 0.0884; in test [4], -5.41 (inactive); in test [5] it was 0.167 (inactive); in test [6], 0.696 (inactive).

As for `COC(=O)[C@@]1(Cc2ccc(F)cc2)[C@H]2c3cc(C(=O)N(C)C)n(Cc4ccc(S(C)(=O)=O)cc4)c3C[C@H]2CN1C(=O)c1ccccc1`, the composite z-score in test [1] was 1.46 (inactive); in test [2], 0.788. Further, the z-score in test [3] is -0.589; in test [4] it was -4.58 (inactive); in test [5] it was 0.144 (inactive); in test [6], 0.0541 (inactive).

Take `C=CCN1C(=O)[C@]2(O[C@H](CCO)[C@@H]([Si](C)(C)c3ccc(OC)cc3)[C@@H]2C)c2cc(N3C(=O)c4cccc5cccc3c45)ccc21`: the composite z-score in test [1] was 0.966 (inactive); in test [2], 0.749. Besides, the z-score in test [3] is -2.74; in test [4], -3.37 (inactive); in test [5], -2.42 (inactive); in test [6] it was -1.91 (inactive).

As to `[N-]=[N+]=Nc1ccccc1C[C@]1(C(N)=O)N=C(c2ccc(OCCCO)cc2)O[C@H]1c1ccccc1`, the values for the composite z-score in test [1] and in test [2] were -0.254 (inactive) and 0.537, respectively. The z-score in test [3] was -0.98; in test [4], -7.09 (inactive); in test [5], 0.0195 (inactive); in test [6], -0.54 (inactive).

Take `COC(=O)c1c(CC[C@@H](CO)NC(=O)N2CCC[C@H]2Cn2cc(-c3ccccn3)nn2)oc(C(C)=O)c1C(=O)OC`: the composite z-score was 1.82 (inactive) in test [1] and 0.667 in test [2]. Further, the z-score in test [3] was -1.04; in test [4], -2.59 (inactive); in test [5], -0.828 (inactive); in test [6], -0.692 (inactive).

For `CC(C)(C)OC(=O)CC[C@@]1(C(=O)NCCN2CCOCC2)N=C(c2ccc(OCCCO)cc2)O[C@@H]1c1ccccc1N=[N+]=[N-]`, the composite z-score in test [1] is 0.171 (inactive); in test [2], 0.401. For the same molecule, the z-score is -1.85 in test [3], -3.61 (inactive) in test [4], 0.17 (inactive) in test [5] and 0.297 (inactive) in test [6].

`COc1ccc([Si](C)(C)[C@H]2[C@H](CC(=O)N3Cc4ccccc4C[C@H]3CO)O[C@@]3(C(=O)N(Cc4ccc(N5CCC5=O)cc4)c4ccccc43)[C@@H]2C)cc1`: the composite z-score in test [1] was 0.0316 (inactive); in test [2] it was 0.817. Further, the z-score in test [3] was -1.95; in test [4], -3.83 (inactive); in test [5], -0.176 (inactive); in test [6] it was -0.0862 (inactive).

On to `COc1ccc(CCNC(=O)[C@@]2(Sc3ccc(C)cc3)CC(=O)N(C3CCCCC3)[C@@H]2c2ccc(CO)cc2I)cc1`, for which the composite z-score in test [1] was 0.0537 (inactive); in test [2], 0.753. The z-score was -2.12 in test [3], -1.88 (inactive) in test [4], 0.431 (inactive) in test [5] and 1.23 (inactive) in test [6].

Take `C=C[C@H](COC(C)=O)N(C(=O)OC(C)(C)C)S(=O)(=O)c1ccc(Br)cc1`: the composite z-score in test [1] was 0.252 (inactive); in test [2], -0.263. The z-score was 1.18 in test [3], -2.87 (inactive) in test [4], -0.255 (inactive) in test [5] and 0.0038 (inactive) in test [6].

`COc1ccc(C(=O)Nc2ccc(CN3C(=O)[C@@]4(O[C@@H](CC(=O)N5CCC[C@H]5CO)[C@H]([Si](C)(C)c5ccc(OC)cc5)[C@H]4C)c4ccccc43)cc2)cc1`: the composite z-score in test [1] was 0.135 (inactive); in test [2] it was 0.703. In addition, the z-score in test [3] is -0.183; in test [4], -3.33 (inactive); in test [5], -0.0567 (inactive); in test [6] it was 0.829 (inactive).

`COc1ccc(COC2OC[C@]3(C)[C@H]4C5=C(CN3C(=O)OC(C)(C)C)[C@H](C)C(CO)C(CO)C5CC[C@@H]24)cc1` (stereo partly specified): the composite z-score is -0.188 (inactive) in test [1] and 0.505 in test [2]. In addition, the z-score was -1.04 in test [3], -4.75 (inactive) in test [4], 0.721 (inactive) in test [5] and 0.353 (inactive) in test [6].

Take `COC(=O)C=C(CC(O)c1cccc(Cl)c1)OC` (stereo unspecified): the composite z-score in test [1] was 0.633 (inactive); in test [2], 0.744. For the same molecule, the z-score was -0.0951 in test [3], -1.42 (inactive) in test [4], -1.22 (inactive) in test [5] and -1.18 (inactive) in test [6].
